A selection: hits, their analogues and other compounds. The true share with any hit is near 10%.
CtBP-E1A blk: CtBP/E1A binding inhibition | activity change, % (test concentration not listed) | 0.49% of 340,000 active | AID 651724 | AlphaScreen GST-E1A/His-CtBP binding, 1536-well; hits give low values; in the data active = activity change below about -65%; inconclusive = mostly about -30% to -63%; also: % is scaled to controls: 0 for no effect and ±100 for the full control effect
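AlphaScreen with 125 nM GST-E1A and 125 nM His-CtBP (5X stocks) in Tris pH 8.0, 300 mM NaCl, BSA, Tween 20, TCEP. Compounds preincubated 2 h at 37 deg C, then glutathione donor/nickel acceptor beads added for 1 h at 37 deg C in dark.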
Six1-Eya2 blk: Six1/Eya2 interaction inhibition. AlphaScreen GST-Six1/His-Eya2 binding, biochemical; hits give low values. Q15475+O00167. activity change, % (no concentration beside the values). 0.56% of 360,000 active; in the data active = activity change below about -65%; inconclusive = mostly about -30% to -63%; also: % is scaled to controls: 0 for no effect and ±100 for the full control effect
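Homogeneous AlphaScreen proximity assay pairing GST-Six1 with His-tagged Eya2 (added as 5X mix: 250 nM and 500 nM) in 50 mM Tris pH 8.0, 300 mM NaCl, 1 mM TCEP. Glutathione donor and nickel acceptor beads; 1 h, 37 °C, dark.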
BAZ2B inh: BAZ2B (human) inhibition | Q9UIF8 | AlphaScreen BAZ2B-H3K14Ac peptide displacement | Potency, µM (series often up to 114 µM), inactives show top-dose activity change, negative = inhibition, usual class: inhibitors | 4.4% of 360,000 active; also: potency is read from the fitted curve at half-maximal effect; % is scaled to controls: 0 for no effect and ±100 for the full control effect; nearly all actives have a fitted effect of over 60% in size
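Protein-peptide AlphaScreen: BAZ2B 50 nM, b-H3K14Ac 50 nM, 1x PBS pH 7.4 + 0.01% Tween-20. Preincubation 30 min RT; cpd 30 min RT (top 110 uM); beads 20 min RT, light-protected.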
JMJD2A Tudor: blocks the human JMJD2A Tudor domain; Potency, µM (doses to about 114 µM), inactives show at the top dose activity change, negative = inhibition, most hits filed as inhibitors; 4.4% of 390,000 active; AlphaScreen JMJD2A-Tudor / H3K4me3 peptide binding; O75164; AID 504339; also: potency is read from the fitted curve at half-maximal effect; % is scaled to controls: 0 for no effect and ±100 for the full control effect; nearly all actives have a fitted effect of over 50% in size
G9a block: G9a (human) methyltransferase inhibition; G9a H3K9 monomethylation, AlphaScreen, 2 h; Potency, µM (top dose mostly 102 µM), inactives show at the highest dose activity, negative = inhibition, actives largely listed as inhibitors; Q96KQ7; AID 504332; 8.8% of 350,000 active; also: potency is read from the fitted curve at half-maximal effect; % is scaled to controls: 0 for no effect and ±100 for the full control effect; nearly all actives have a fitted effect of over 75% in size
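Step 1: enzyme (final 20 nM) with compound, 15 min RT. Step 2: substrate peptide 500 nM and SAM 20 uM, 2 h RT. Step 3: anti-H3K9me1 antibody and AlphaScreen beads, 10 min, then plate read.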
HP1b binding inh: inhibitors of HP1-beta chromodomain binding to methylated histone tails; AlphaScreen HP1-beta / biotin-H3K9me3 peptide binding; P83916; Potency, µM (series often up to 114 µM), inactives show top-dose activity change, negative = inhibition, most hits filed as inhibitors; AID 540317; 0.56% of 390,000 active; also: potency is read from the fitted curve at half-maximal effect; nearly all actives have a fitted effect of over 70% in size
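AlphaScreen: HP1-beta (50 nM) preformed 30 min with biotin-H3(1-18)K9me3 peptide (50 nM) in PBS pH 7.4, 0.01% Tween-20. Compound added for 30 min at RT, then streptavidin donor/nickel chelate acceptor beads (10 ug/mL) for 30 min.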
* marks the source's active call; other numbers are inactive results; u = inconclusive; x = no result given; [ ] = remark or other dose. Unless noted, calls follow the shape of the dose curve; as a rule, active = well fitted inhibition curve with a large enough effect; inconclusive = small, poorly fitted or top-dose-only effect; inactive = no such curve, though single readings can be large or run the other way.

SMILES | CtBP-E1A blk | Six1-Eya2 blk | BAZ2B inh | JMJD2A Tudor | G9a block | HP1b binding inh
O=C(O)CSc1nnnn1C1CCCCC1 | 6 | 3 | 5% | 28µM* | 15%[0.501 µM] | 5%
CCN1CCN(C(=O)/C=C/c2ccc(C(C)C)cc2)CC1 | -9 | -2 | x | -7% | x | 2%
COc1ccc(OC)c(NC(=O)CCNS(=O)(=O)c2ccc3[nH]c(=O)oc3c2)c1 | 1 | -1 | -25% | -8% | -5% | 30%
CCN(CC)CCn1c(SCC(=O)Nc2ccc(F)cc2)nc2c(sc3ccccc32)c1=O | x | x | -15% | x | 35µM* | x
Cc1cccc(N2CCN(C(=S)Nc3ccc4nc(N5CCN(C)CC5)cc(C)c4c3)CC2)c1C | x | 5 | u | -29% | -5%[59 µM] | 23%
S=c1[nH]c2ccccc2s1 | x | x | x | x | 11µM* | x
CCCC(=O)Nc1ccc(C(=O)NNC(=S)NC(=O)c2cccs2)cc1 | -6 | -5 | 1% | -24% | 5%[0.0925 µM] | 29%
COc1ccccc1C(=O)N/C(=C\c1cn(C)c2ccccc12)C(=O)NCCCn1ccnc1 | -2 | -1 | u | u | 2% | 16%
O=c1cc(N=Nc2ccc(Cl)cc2)[nH]c(=O)[nH]1 | -10 | 3 | 2% | -7% | 45µM* | 23%
N#CC(C#N)=C1C=CC=CN1/C(=C\c1ccccc1)C(=O)c1cccs1 | -25 | -22 | -9% | u | 1.1µM* | -12%
COc1cc(/C=C/c2ccc3cccc([N+](=O)[O-])c3n2)ccc1OCC(=O)O | -26 | u | 56µM* | -19% | 40µM* | 5%
Cc1cccc(NS(=O)(=O)c2ccc(C)c(C(=O)N3CCN(C(=O)c4ccco4)CC3)c2)c1 | -1 | 2 | x | -12% | x | 39%
COc1ccc2c(c1)C(c1ccc(N3CCOCC3)cc1)=NNC(c1cccnc1)=N2 | -27 | -17 | u | -36% | -5%[59 µM] | -15%
O=C(Nc1ccc(S(=O)(=O)Nc2ncccn2)cc1)c1cccc(Cl)c1 | x | x | 1% | 1% | 4%[59 µM] | 42%
O=C(O)CCCCCNC(=O)/C(=C\c1ccco1)NC(=O)c1ccco1 | x | -1 | -30% | 1% | u | 31%
Cc1cccc(N2CCN(C(=O)Nc3cn(CC(C)C)c(=O)c4ccccc34)CC2)c1C | x | x | 0%[57.1 µM] | -36% | u | 18%
CC(C)(C)c1nn(-c2ccccc2)c2[nH]c(=O)c(CNCc3ccco3)cc12 | 7 | -5 | -1% | -20%[11.4 µM] | -32% | 28%
Cc1csc(NC(=O)CNS(=O)(=O)c2cccs2)n1 | -8 | 3 | -2% | 8.9µM* | 47%[12.7 µM] | 5%
COc1ccccc1NC1=C(Cl)C(=O)N(C2CCCCC2)C1=O | 21 | -25 | u | u | 45µM* | -14%
O=C1Nc2cc(C(=O)NCCCN3CCCC3)ccc2S/C1=C/c1ccccc1F | x | -13 | -38% | u | 14µM* | -10%[57 µM]
CCOc1ccccc1NC(=O)C(NCCN(C)C)c1ccccc1 (centres undefined) | 8 | 1 | 50µM* | 22µM* | 10µM* | -5%
COC(=O)c1[nH]c2cccc(OC)c2c1NC(=O)CCN1CC(C)CC(C)C1 (centres undefined) | -1 | -1 | -22% | -1% | 50µM* | 49%
Cn1cnc(S(=O)(=O)N2CCC(C(=O)NCc3ccc(F)cc3)CC2)c1 | x | x | -2% | -15% | 8%[59 µM] | -3%
CCOC(=O)N1CCC(N2C(=O)c3ccccc3C2Nc2cccnc2)CC1 (centres undefined) | 2 | -2 | 2% | -9% | u | 38%
CC(=O)c1ccc(N2CCN(C(=O)C3CCCN(c4ncnc5c4nc4n5CCCCC4)C3)CC2)cc1 (centres undefined) | -21 | -4 | u | -13% | x | 27%
SMILES | CtBP-E1A blk | Six1-Eya2 blk | BAZ2B inh | JMJD2A Tudor | G9a block | HP1b binding inh
COc1cc(-n2nnnc2SC)c(OC)cc1Cl | 4 | 1 | -5% | -4% | 10% | 30%
O=C(NCCCN1CCN(c2cccc(Cl)c2)CC1)c1sc2ncccc2c1-n1cccc1 | x | x | 35µM* | 32µM* | -45%[59 µM] | -21%[57 µM]
CCOC(=O)Cn1c(CN2CCc3ccccc3C2)nc2c1c(=O)n(C)c(=O)n2C | 0 | -1 | 4% | -27% | 40µM* | 59%
O=[N+]([O-])c1cccnc1N1CCCCC1 | -4 | -1 | -28% | u | 6% | -10%
COc1ccc2[nH]c3c(Cl)ncnc3c2c1 | -19 | -10 | 8% | -7% | -11% | 24%
CCc1ccccc1NC(=O)CSC1=C(C#N)C(c2ccc(O)c(OC)c2)C2=C(CCCC2=O)N1 (centres undefined) | -6 | -6 | -34% | -18%[11.4 µM] | 8.9µM* | -27%
CCCc1nc2nc(C)c(NS(=O)(=O)c3ccc(F)cc3)c(=O)n2[nH]1 | -1 | 6 | 2% | -6% | 8% | 24%
COC(=O)c1ccc(NC(=S)NC(=O)c2cccnc2)cc1 | 7 | 3 | -13% | -3% | x | 19%
CC(C)(C(=O)N1CCC1(C)C(=O)NC1Cc2ccccc2C1)c1ccccc1 (centres undefined) | 1 | 3 | x | x | x | x
CC(C)Sc1nnc(CNC(=O)C23CC4CC(CC(C4)C2)C3)n1Cc1ccccc1 | 7 | 1 | 1% | -13% | 32µM* | 28%
Fc1ccccc1-n1[nH]nnc1=S | 9 | 1 | u | u | 7.9µM* | u
Cc1ccc(NC(=O)CN2CCN(C(=O)c3ccco3)CC2)cc1S(=O)(=O)N(C)C | 2 | -1 | x | 6.3µM* | x | u
Cc1cc(NC(=O)CCc2ccc(C)o2)no1 | -18 | -77* | -5% | -18% | 11%[12.7 µM] | 17%
COc1ccc(S(=O)(=O)N2CCOCC2)cc1NC(=O)Cc1coc2cc(C)c(C)cc12 | -3 | -4 | -15% | -17% | 50µM* | 27%
CCCCn1c(SCC(=O)Nc2ccc(OCC)cc2)nc2ccsc2c1=O | x | x | -1% | -3% | 10%[59 µM] | 50%
CCOC(=O)C1=C(N)Oc2cc(O)ccc2C1c1ccccc1 (centres undefined) | x | -2 | 11% | -33% | 3%[0.501 µM] | 0%
COc1cccc(CNCc2ccco2)c1O | 5 | 3 | 35% | 18µM* | x | u
CC(=O)N1CCc2cc(Br)cc(S(=O)(=O)N3CCN(c4cc(C)ccc4C)CC3)c21 | x | x | 0% | -6% | -29%[59 µM] | 21%
COc1ccc(NC(=O)c2cc(-c3ccco3)nc3ccccc23)cn1 | -14 | -27 | 56µM* | 40µM* | 11%[0.501 µM] | u
Cc1ccc(S(=O)(=O)Cc2ccc(C(=O)N3CCN(c4cc(C)ccc4C)CC3)o2)cc1 | -1 | -4 | 56µM* | u | -30% | 0%
S=c1[nH]nc(COc2ccccc2)n1/N=C/c1ccco1 | 2 | 3 | u | 18µM* | -116% | -14%
